# PubChem BioAssay AID686979 (National Center for Advancing Translational Sciences (NCATS), 2013)
# Where “and” joins values, the source holds several entries; their conditions need not be identical. Equal entries are not always repeated. The campaign covered roughly 420,000 compounds. About 50,000 (12%) were called active. Not shown: some 26% with an inconclusive outcome. The entries come from a sample that favours actives as a whole. A number with no mark means an inactive call. Calls come from the whole dose curve; as a rule, active = well fitted inhibition curve with a large enough effect; inconclusive = small, poorly fitted or top-dose-only effect; inactive = flat fitted curve, though single readings scatter.
# Assay: qHTS for Inhibitors of human tyrosyl-DNA phosphodiesterase 1 (TDP1): qHTS in cells in presence of CPT; note: nearly all actives have a fitted effect of over 55% in size
# Settings: chicken DT40 Tdp1-/-;hTDP1 cells + 20 nM CPT, ATP luminescence, 48 h; series mostly up to 46.2 µM; activity change, negative = growth inhibition: at the top concentration
# In short: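 Cell growth measured by CellTiter-Glo luminescence after a minimum 48 h, 37 C compound exposure with 20 nM CPT in Tdp1-knockout DT40 cells stably expressing hTDP1, seeded 400/well; qHTS titration format.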
# % is set by controls: 0 for no effect and ±100 for the full control effect; potency is the fitted concentration of half-maximal effect.
Compound,"activity change, negative = growth inhibition",Potency
COc1ccccc1CN1CCN(Cc2cc(OC)c(OC)cc2OC)CC1,-3.91%,
COc1ccc(NC(=O)CCS(=O)(=O)c2cc3c(cc2Cl)NC(=O)CO3)cc1OC,-12.9%,
CCOC(=O)Cc1csc(NC(=O)C(C)(C)C)n1,-0.25%,
Cc1ccc(CCC(=O)Nc2ncc(Cc3cc(Cl)ccc3Cl)s2)o1,,0.731 µM (active)
COc1cc(OC)c(NC(=O)c2c3c(nn2C)-c2ccccc2SC3)cc1Cl,-88.3%,
C/C(=N\OCC(=O)Nc1ccc(Br)cc1)c1cccs1,-4.26%,
NS(=O)(=O)c1ccc(NC(=O)COC(=O)c2ccc(Cl)nc2)cc1,-8.23%,
O=C(COc1ccccc1F)Nc1ccc(C(=O)OCc2cc(=O)n3nc(C4CC4)sc3n2)cc1,-6.06%,
COc1cccc(CNC(=O)c2cccnc2Sc2ccc(Cl)cc2)c1,-12.8%,
COC(=O)Nc1nc2ccc(Sc3ccccc3)cc2[nH]1,,651 nM (active) and 360 nM (active) and 517 nM (active)
O=C(CCn1nnnc1CN1CCOCC1)N1CCC(c2ccccc2Cl)C1 (stereo not drawn),-12.6%,
CCOC(=O)CCCCCC(=O)Nc1ccc2c(c1)CC(=O)N([C@@H](C)CO)C[C@H](C)[C@@H](CN(C)Cc1ccccc1)O2,,18.4 µM (active)
Cc1ccc(OCCOCCOc2ccc(Br)cc2/C=N\NC(=O)c2ccncc2)cc1,,18.4 µM (active)
C/C(=N\NC(=O)c1ccc2ccccc2c1)c1cccnc1,2.16%,
COc1ccc(C2(Nc3cccc(F)c3)C(=O)c3ccccc3C2=O)cc1,5.75%,
CCc1cc2c(NC3CCCC3)ncnc2s1,,7.31 µM (active)
Cc1cccc2c(=O)n3c(nc12)CCCCC3,-29.8%,
CCOc1ccc(-n2c(SCC(=O)Nc3cc(C(=O)O)ccc3Cl)nc3ccccc3c2=O)cc1,-13.7%,
Cc1csc(NC(=O)NC2(C(F)(F)F)Oc3ccccc3O2)n1,,20.6 µM (active)
C[C@]12CC[C@H](O)CC1=CCC1C2CC[C@@]2(C)C1CC[C@@H]2NC(=O)CCC(=O)O (stereo partly drawn),3.29%,
Cn1cnnc1Sc1ccc(S(C)(=O)=O)cc1[N+](=O)[O-],0.347%,
CCOC(=O)C1=C(NC(=S)NC(=O)c2ccccc2)c2ccccc2CC1(C)C,-8.29%,
CNC(=O)COc1ccc(S(=O)(=O)Nc2ccccc2)cc1,3.15%,
CCOc1ccc(NC(=O)C(=O)NCCc2csc3nc(-c4ccccc4F)nn23)cc1,-6.96%,
CCCCCN(C(=O)CCC(=O)OCCOc1ccc(OC)cc1)c1c(N)n(CCCC)c(=O)[nH]c1=O,-25.6%,
COc1ccc(CN2C(=O)CC(Cc3ccc(C)cc3)C2=O)cc1OC (stereo not drawn),-28.9%,

Compound,"activity change, negative = growth inhibition",Potency
COc1cc(OC)cc(C(=O)NCCc2csc3nc(-c4ccccc4F)nn23)c1,-21.4%,
Cc1n[nH]c(=O)c2c1nnn2Cc1ccc(F)cc1,-4.85%,
S=C(NCCc1ccccc1)N1CCCCC1,-3.98%,
COc1ccccc1Cc1nc(-c2ccc(C)cc2)no1,-29.4%,
CC1(C)[C@@H]2CC[C@@]1(C)[C@H](OC(=O)CSC#N)C2,-22.1%,
Cc1ccc(S(=O)(=O)N2CC(O)C[C@H]2C(=O)OCC(=O)Nc2ccc(N3CCOCC3)cc2)cc1C (stereo partly drawn),-0.832%,
O=C(COc1ccccc1Cl)Nn1cnnc1,5.43%,
COc1ccc(N2CC(C(=O)NCCN3C(=O)S/C(=C\c4cccnc4)C3=O)CC2=O)c(OC)c1 (stereo not drawn),-2.78%,
CCN(CC)S(=O)(=O)c1ccc(Cl)c(C(=O)NCCN2CCOCC2)c1,10.4%,
C=CCNC(=O)CC12CC3CC(C1)CC(CC(=O)NCC=C)(C3)C2,1.95%,
COc1ccc(NC(=O)N2CC3(CCN(C(=O)c4cccn4C)CC3)C2)cc1,-10.5%,
C#CCOCCOCCOCCNc1nc(N2CCN(C(=O)C([C@@H](C)O)n3cc([C@@H](N)CCCCN)nn3)CC2)nc(N2CCN(C(=O)[C@H](CCCCN)n3cc(CN)nn3)CC2)n1 (stereo partly drawn),-8.26%,
CCCc1[nH]nc2c1C(c1c(C)nn(-c3ccccc3)c1Cl)C(C#N)=C(N)O2 (stereo not drawn),,11.2 µM (active)
O=C(C(=O)N1CCOc2ccc(CN3CCN(Cc4ccccn4)CC3)cc2C1)c1ccccc1,6.37% [at 9.04 µM],
CCc1ccc(Nc2nn3c(=O)c4cc5c(cc4nc3s2)OCO5)cc1,-1.7%,
Cc1cccc(N2CCN(C(=O)c3ccc(Nc4nc5ccccc5n5nnnc45)cc3)CC2)c1C,31.6%,
Cc1ccc(NC(=O)Nc2nnc(-c3ccncc3)s2)cc1,,18.4 µM (active)
CC(C)C(=O)NC(NC(=S)NC1CCS(=O)(=O)C1)C(Cl)(Cl)Cl (stereo not drawn),-3.75%,
CN(/N=C/c1ccccc1)C(=S)c1ccccc1,-24.4%,
CN(c1ccccc1)c1nc(N)c([N+](=O)[O-])c(NCc2ccco2)n1,3.35%,
Cc1c(NS(=O)(=O)c2cc(C(=O)NCCc3ccc(F)cc3)cc(Cl)c2Cl)c(=O)n(-c2ccccc2)n1C,-26%,
C#CCOCCOCCOCCNc1nc(N2CCN(C(=O)[C@H](CCCN=C(N)N)n3cc(C(N)[C@@H](C)CC)nn3)CC2)nc(N2CCN(C(=O)[C@H](CO)n3cc([C@@H](N)C(C)C)nn3)CC2)n1 (stereo partly drawn),1.68%,
CCOC(=O)N1CCc2c(sc3c2C(=O)NC(c2ccccc2F)N3)C1 (stereo not drawn),,20.6 µM (active)
C[C@@H]1O[C@@H](OC[C@H]2O[C@@H](Oc3c(-c4ccc(O)cc4)oc4cc(O)cc(O)c4c3=O)[C@H](O)[C@@H](O)[C@@H]2O)[C@H](O)[C@H](O)[C@H]1O,12.2%,
CC1(C)C=C2[C@H]3CC[C@@H]4[C@@]5(C)CCC(=O)C(C)(C)[C@@H]5CC[C@@]4(C)[C@]3(C)CC[C@@]2(C(=O)O)CC1,,5.17 µM (active)
CCC(C)c1ccc(NC(=S)N2CCCC2)cc1 (stereo not drawn),,13 µM (active)

Compound,"activity change, negative = growth inhibition",Potency
O=C(/C=C/c1ccccc1)c1ccccc1O,,10.3 µM (active)
FC(F)(F)c1cc(-c2ccco2)nc(N2CCOCC2)n1,-9.95%,
COc1cc(C2/C(=C(\O)c3ccc4c(c3)CC(C)O4)C(=O)C(=O)N2c2nnc(C)s2)cc(OC)c1OC (stereo not drawn),-25.2%,
COc1cccc(CN2CCN(Cc3ccc4cccc(F)c4n3)CC2CCO)c1 (stereo not drawn),-28.5%,
COc1cc(C(=O)Nc2ccc(OCc3cc(=O)n4cc(C)sc4n3)cc2)cc(OC)c1OC,-4.31%,
COC(=O)C1=C(C)Nc2ncnn2C1c1cccnc1 (stereo not drawn),-0.87%,
O=C(NCc1ccc2c(c1)OCO2)c1ccc(Cl)s1,-3.29%,
O=c1oc2ccccc2cc1-c1cn(-c2ccccc2)c(=S)[nH]1,,2.59 µM (active)
FC(F)(F)c1ccnc(Oc2ccc(C3=NCCS3)cc2)c1,-0.223%,
Cc1cc(C)cc(NC(=O)C2CCN(c3nc(C)cc(C)n3)CC2)c1,-9.07%,
CCN1CCN(c2ccc(/C=C/c3ccnc4ccccc34)cc2)CC1,,11.2 µM (active)
O=C1c2ccccc2S(=O)(=O)c2cc(N3CCN(c4ccccn4)CC3)ccc21,-14.1%,
CCCn1c(C(C)Nc2nc(-c3ccc(C)cc3)cs2)nc2cc(Cl)c(N3CCCCC3)cc21 (stereo not drawn),-17.2%,
CC(=O)Nc1ccc(-c2ccnc3c2CC(C(=O)NC(C)C)O3)cc1 (stereo not drawn),-23.4%,
COc1ccc(C(CNC(=O)COc2ccc([N+](=O)[O-])cc2)N2CCCCC2)cc1 (stereo not drawn),-15.2%,
CCC(C)C(=O)Nc1cc([N+](=O)[O-])ccc1Cl (stereo not drawn),-3.83%,
COc1ccc2oc(C)c(NC(C)=O)c2c1,3.05%,
COc1ccc(C(=O)NC2CC(C)(C)NC(C)(C)C2)cc1OC,1.23%,
CCC1CCCCN1S(=O)(=O)Cc1ccccc1Cl (stereo not drawn),-0.993%,
COc1cc(C2/C(=C(\O)c3ccc4c(c3)CC(C)O4)C(=O)C(=O)N2Cc2ccco2)ccc1O (stereo not drawn),8.24%,
CCCCn1c(SCC(=O)NCCc2ccc(OC)c(OC)c2)nc2c1c(=O)n(C)c(=O)n2C,1.15%,
O=C(COc1ccc([N+](=O)[O-])cc1)Nc1cccc(C(=O)Nc2ccccc2C(=O)O)c1,1.45%,
CC(C)N1C[C@@H](NCc2ccccc2O)C[C@H]1C(=O)N1CCN(c2cccc(C(F)(F)F)c2)CC1,-8.03% [at 9.04 µM],
CSC1=NCCN1C(=O)Cc1cccc2ccccc12,-4.3%,
COc1cccc2cc(C(N)=O)/c(=N\NC(=O)c3ccccc3)oc12,-11%,
NS(=O)(=O)c1ccc(CCNC(=O)COC(=O)COc2cccc(C(F)(F)F)c2)cc1,4.49%,

Compound,"activity change, negative = growth inhibition",Potency
CCOC(=O)N1CCN(C(=O)C2CCN(S(=O)(=O)c3cc(Cl)ccc3OCC)CC2)CC1,-3.7%,
Cc1ccc2c(c1)N(CC(=O)N1CCC(O)CC1)C(=O)CO2,2.52%,
Cc1cc(C)n(-c2c(F)c(F)c(COC(=O)c3ccccc3)c(F)c2F)n1,-8.41%,
O=C1C(=O)N(CC2COc3ccccc3O2)c2ccccc21 (stereo not drawn),,1.64 µM (active)
CCOC(=O)c1ccc(NC(=O)c2csc3c2CCCCC3)cc1,,25.9 µM (active)
Cc1nnc(SCC(=O)N2CCOCC2)[nH]c1=O,24%,
Cc1ccc(-c2cc(C(=O)N/N=C/C=C/c3ccco3)c3ccccc3n2)cc1C,,8.2 µM (active)
COCCn1cnc2c1c(=O)n(Cc1ccc(Br)cc1)c(=O)n2Cc1ccccc1,0.0958%,
COc1ccccc1OCCCC(=O)Nc1ccc2c(c1)OCCO2,-7.91%,
CN(NC(=O)c1ccccc1F)c1nc(C(F)(F)F)nc2ccccc12,,0.206 µM (active)
O=S1(=O)C[C@@H](N2CCN(CCO)CC2)[C@H](COCc2ccccc2)N1,-4.37%,
CCN=c1sc(C(=O)Nc2ccccc2)c(C)n1CC,2.49%,
CCOC(=O)C1(S(=O)(=O)c2ccc(Cl)cc2)CCN(Cc2ccccc2)CC1,-27.7%,
COc1cc(/C=N\NC(=O)CNC(=O)c2cccc([N+](=O)[O-])c2)ccc1O,-1.83%,
COc1cccc(N2CCN(c3ccc4nnc(CCC(=O)N5CCN(C)CC5)n4n3)CC2)c1,-12.6%,
CC(OC(=O)c1ccc(-n2cnnn2)cc1)C(=O)NCc1ccccc1 (stereo not drawn),2.67%,
CN=C1SC(CC(=O)Nc2ccc(C(=O)O)cc2)C(=O)N1C (stereo not drawn),-17.1%,
O=C1c2cccnc2C(=O)N1Cc1cccs1,12.8%,
Cc1cc(C)c(C=NNc2nc3c([nH]2)c(=O)n(C)c(=O)n3C)c(C)c1,-11.7%,
O=c1/c(=C/c2ccc(CNS(=O)(=O)c3ccccc3)o2)sc2n1CCN=2,-26.8%,
Cc1nn(-c2ncccn2)c2c1C(=O)CC(C)(C)C2Br (stereo not drawn),,20.6 µM (active)
O=C(NCCCc1ccccc1)c1cc(COc2c(F)cccc2F)on1,-17.7%,
CCC(=O)Nc1nc(OC)cc(OC)n1,-1.67%,
CCNC(=O)N(CC)C[C@H]1N[C@@](CC)(C(=O)OC)[C@H]2C(=O)N(Cc3ccccc3)C(=O)[C@@H]12,-0.264%,
CC(C)C[C@H](CO)Nc1nc(N(C)c2cccc(Cl)c2)c2ncn(C(C)C)c2n1,,16.4 µM (active)
